Reference: the OligoGym collection

target: ELF2; assay: pooled miR-30 sensor sort-seq; sequence = guide strand; conditions: shRNA

| Sequence | sensor-assay potency score (higher = more potent) |
| --- | --- |
| TGATATTCACAACTCTAGCTAC | -0.607 |
| TTTATCTTGAAGTAGATCTAAA | -0.649 |
| TTGTTCTTCTGCCACATCTTGC | -0.939 |
| TTTCACATCATGTTCTTGCTTT | 0.568 |
| TTGATAGTCTCATTACAGGTGT | -0.336 |
| TATGACTGCACTGATAACTCGA | 0.372 |
| TATCCTTGAACTGATATACAAG | -1.19 |
| TTTGTCTGCAGTTGACACTGTG | 0.266 |
| TAATCTGGCACTTGGAACTGGC | -0.333 |
| TTTGTCATCATCTATGACCACT | -0.807 |

target: EMD; assay: as above; conditions: shRNA

| Sequence | sensor-assay potency score (higher = more potent) |
| --- | --- |
| TACATATCTGCATCCCCTCTAG | -0.434 |
| TCTGGTAGAGTAAAGCGTCCTC | 0.201 |
| TAGTGCGTGATGCTCTGGTAGG | -0.899 |
| TCGTACTCGAAGATCTTCTTCT | 0.284 |
| AAGATCGTCATCATGCACCTGG | 0.638 |
| TTCCCTATCCTTGCACTCCTCT | -0.239 |
| AAGAAGACAAAAGATCGTCATC | -1.25 |
| ATCGTCATCATGCACCTGGTGA | -0.488 |
| ATCTTCTTCTCGTAAAGCCTAC | -1.02 |
| TCGAAGATCTTCTTCTCGTAAA | -1.01 |
| TAATAGGACAGGTCCAGGGAGC | -1.25 |
| TATCCTTGCACTCCTCTTCAGA | -0.66 |
| AAAGCCTACGAGTTGATCCTAC | -0.00514 |
| TAGCTCTCTTCATAGTAGTCGT | -0.538 |
| TGGTGAAGTAGCTCTCTTCATA | -1.46 |
| TACGAGTTGATCCTACTACAGG | -1.33 |
| TGCTCTGGTAGAGTAAAGCGTC | -0.878 |
| TTCTTCTCGTAAAGCCTACGAG | -0.852 |
| TACTCGAAGATCTTCTTCTCGT | -0.0297 |
| AATGAAGTCACTGACTGGCGGA | -0.824 |
